59 molecules from PubChem BioAssay AID2716 (Broad Institute, 2010) can be followed below.

“And” between values parts separate entries of the source, which are not always exact repeats. Identical values can stand only once. In all, about 320,000 compounds went through this assay and about 3,300 (1%) were called active. The sample holds actives, similar compounds and a random draw of the others, so the mix is not that of the screen.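 Rule for the calls: active = every valid replicate shows activation above 250% relative to neutral control wells; inactive = the rest, any valid replicate at or below 250%.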

The experiment can be described thus: yeast Mot1-301 growth rescue at high temperature, primary screen, SUMOylation pathway inhibitor project, S. cerevisiae, ATP luminescence, 38.5C (AID 2716).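 Note: OY570 slx delta 5 strain wells were the positive control but not used for scaling.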 The conditions noted are these: S. cerevisiae Mot1-301 growth rescue, at 18.8 µM, stronger effect = higher value, percent above DMSO median, 100 means doubled.
As to `Cc1cc(Nc2ccc(N3CCOCC3)cc2)c2cccc(C)c2n1`, the growth rescue is -0.464% (inactive).

With `O=C(NCCc1ccc(Cl)cc1)C1CCCN1C(=O)NCc1ccccc1` (centres undefined), the growth rescue is -4.04% (inactive).

As to `O=C(NCc1ccc(Cl)cc1)C(=O)NCC1CCCN1S(=O)(=O)c1cccs1` (centres undefined), the growth rescue is -0.245% (inactive).

On to `Cc1cc(C(=O)NNC(=O)c2ccccc2O)c(C)o1`, for which the growth rescue is -0.00731% (inactive).

For `COc1ccc(CCNC(=O)CCC(=O)NC2CCCCC2)cc1OC`, the growth rescue is 26.5% (inactive).

In the case of `O=C(CNS(=O)(=O)c1ccc2c(c1)OCCCO2)N1CCN(c2ccc(F)cc2)CC1`, the growth rescue is 10.2% (inactive).

For `O=C(c1ccc(N2CCOCC2)c([N+](=O)[O-])c1)N1CCN(c2ccccc2F)CC1`, the growth rescue is -2.08% (inactive).

With `Cc1nccn1CCC1CCCCN1C(=O)CCc1nnc(-c2ccsc2)o1` (centres undefined), the growth rescue is -11.6% (inactive).

In the case of `Cc1ccc(/C=N/NC(=O)c2sccc2OCc2ccc(F)cc2)cc1`, the growth rescue was 17.9% (inactive).

Turning to `Cc1cccc(NC(=O)CCn2c(=O)oc3ccccc32)c1`, the growth rescue was -12.1% (inactive).

Turning to `Cc1cccc2c1N(CCOc1ccccc1)C(=O)C2=O`, the growth rescue is -12.8% (inactive).

For the molecule `NS(=O)(=O)c1cc2c(cc1Cl)NC(C(Cl)Cl)NS2(=O)=O` (centres undefined), the growth rescue is -7.27% (inactive).

`COc1ccc(C(C(=O)NC2CCCCC2)N(C(=O)c2snc(C(N)=O)c2N)c2ccccc2OC)cc1` (centres undefined): the growth rescue is -0.518% (inactive).

Consider `CSc1ncnc2sc(C)c(C)c12`, for which the growth rescue is -17.7% (inactive).

Regarding `Cc1ccc(S(=O)(=O)N2[C@@H](c3ccc(Br)cc3)C(C(=O)O)=C[C@H]2CC2CCCC2)cc1`, the growth rescue was 800% (active).

As to `Cc1csc2nc(O)c(C(=O)NCCN3CCOCC3)c(=O)n12`, the growth rescue is 25.8% (inactive).

Regarding `C#CCOCCOCCOCCNc1nc(N2CCN(C(=O)[C@H](CCC(=O)O)n3cc(CN)nn3)CC2)nc(N2CCN(C(=O)[C@H](CCC(=O)O)n3cc(CN)nn3)CC2)n1`, the growth rescue is -22.6% (inactive).

In the case of `COc1ccccc1NC(=O)COc1ccc(C(=O)OCC(=O)N(C(C)C)C(C)C)cc1OC`, the growth rescue is 38.2% (inactive).

Take `O=C(Cc1ccc(-c2ccccc2)cc1)NC(c1ccccc1)c1ccccc1`: the growth rescue is -3.02% (inactive).

On to `CCCCOC(=O)c1ccc(N2C(=O)CC(N3CCN(C/C=C/c4ccccc4)CC3)C2=O)cc1` (centres undefined), for which the growth rescue was -18% (inactive).

Regarding `COc1ccc(-c2[nH]nc3c2C(c2ccncc2)C(C#N)=C(N)O3)cc1` (centres undefined), the growth rescue is 577% (active).

With `CC(CNc1ccc([N+](=O)[O-])c2cccnc12)Nc1c([N+](=O)[O-])cc(C(F)(F)F)cc1[N+](=O)[O-]` (centres undefined), the growth rescue is 469% (inactive).

`Cc1onc(-c2ccccc2Cl)c1C(=O)OCc1nnc(-c2ccccc2)o1`: the growth rescue was 0.31% (inactive).

As to `COc1ccc(S(=O)(=O)N2CCOC2CNC(=O)C(=O)NCc2ccncc2)cc1OC` (centres undefined), the growth rescue was -3.43% (inactive).

Take `CNS(=O)(=O)c1cnccc1N1CCN(c2cccc(C)c2)CC1`: the growth rescue is -3.12% (inactive).

Take `O=C(c1cccc(F)c1)N1CCC(O)(c2cccnc2)CC1`: the growth rescue was 16% (inactive).

Take `COC(=O)Cn1c(O)c(N=NC(=O)OC)c2ccccc21`: the growth rescue is -22.3% (inactive).

In the case of `Cc1cc(C)c(S(=O)(=O)Nc2c(C)n(C)n(-c3ccccc3)c2=O)cc1[N+](=O)[O-]`, the growth rescue was -5.42% (inactive).

`COc1ccc(OC)c2c(N)c(C#N)c(C(F)(F)C(F)(F)F)nc12`: the growth rescue was 790% (active).

For `CC(C)[C@@H]1NC(=O)c2cc([N+](=O)[O-])cc(I)c2NCCC[C@@H](C(=O)NC(CC(=O)O)C(N)=O)NC(=O)[C@H](CO)NC1=O` (some centres undefined), the growth rescue is -3.93% (inactive).

For `COCCNC(=O)C(c1ccc(C)cc1)N(C(=O)CCC(=O)Nc1ccccn1)c1cccc(C)c1` (centres undefined), the growth rescue was 451% (active).

Consider `Cc1ccc(-c2cc(C(=O)N/N=C/C=C/c3ccccc3)n[nH]2)o1`, for which the growth rescue is -7.96% (inactive).

As for `COc1ccc(CNC(=O)COc2cccnc2[N+](=O)[O-])cc1`, the growth rescue is -4.39% (inactive).

Consider `CS(=O)(=O)N(CC(=O)N/N=C/c1ccccn1)c1ccc(Oc2ccccc2)cc1`, for which the growth rescue is 6.74% (inactive).

As to `CN(C)/C(CN1CCCCC1)=C1\N=C(c2ccccc2)OC1=O`, the growth rescue was 1740% (active).

Take `Cc1ccc(NC(=O)COC(=O)CN2CCCCCC2=O)c(C)c1`: the growth rescue was 2.83% (inactive).

`Cc1ccc(S(=O)(=O)N2CCOCC2)cc1C(=O)NCc1ccc(F)cc1`: the growth rescue is 2.54% (inactive).

As for `CC(=O)Oc1ccccc1C1=NN(C(C)=O)C(c2ccccc2)C1` (centres undefined), the growth rescue was -0.218% (inactive).

Take `CCOC(=O)c1cnc2ccc(F)cc2c1Nc1ccc2c(c1)OCCO2`: the growth rescue is 37% (inactive).

Take `CCOC(=O)[C@@H]1[C@H]2COc3ccc(Br)cc3[C@H]2N2C(=O)N(c3ccc(C)cc3)C(=O)[C@@]12C`: the growth rescue is 5.35% (inactive).

`COC(=O)c1cc2nc(-c3ccccc3)cc(C(F)(F)F)n2n1`: the growth rescue is 295% (active).

`COc1ccc(OCCC(=O)c2ccc(OC)cc2)cc1`: the growth rescue was 614% (active).

Consider `COc1cccc(-c2nn(-c3ccccc3)cc2/C=C(\C#N)C(=O)NCCCn2ccnc2)c1`, for which the growth rescue is -1.32% (inactive).

With `COC(=O)c1sccc1NC(=O)CC1C(=O)NCCN1C(=O)Nc1ccc(F)cc1F` (centres undefined), the growth rescue was 848% (active).

Take `CO/N=C(\C(=O)N[C@@H]1C(=O)N2C(C(=O)O)=C(COC(C)=O)CS[C@H]12)c1csc(N)n1` (stereo in doubt): the growth rescue was -1.64% (inactive) and 233% (inactive).

Consider `COC(=O)c1c(C)cc(O)c(C)c1O`, for which the growth rescue is 2.55% (inactive).

Regarding `O=C(NNC(=O)c1ccc(-n2cncn2)c([N+](=O)[O-])c1)c1ccccc1`, the growth rescue was 126% (inactive).

As to `O=C(Oc1ccccc1Cl)c1ccc(N2CCOCC2)c([N+](=O)[O-])c1`, the growth rescue is 334% (active).

Consider `NC(=O)C1(C(N)=O)OC1c1ccc(Cl)cc1Cl` (centres undefined), for which the growth rescue was -6.75% (inactive).

As to `O=C(O)CCCC(=O)Nc1ccc(Oc2cccc(C(F)(F)F)c2)nc1`, the growth rescue is -3.63% (inactive).

In the case of `Cc1c(C(N)=O)sc2ncn(CCOc3ccccc3)c(=O)c12`, the growth rescue is -2.19% (inactive).

For the molecule `Cc1ccc(CNC(=O)C2(C(F)(F)F)C/C(=C\Cc3ccccc3)CCCO2)o1` (centres undefined), the growth rescue is 17.2% (inactive).

With `O=C(COc1ccc(Cl)cc1)NCc1nnc(SCC(=O)NCC2CCCO2)o1` (centres undefined), the growth rescue is 1.67% (inactive).

Consider `COc1cccc(-n2c(SCC(=O)NC3CCCCC3)nc3n[nH]c(C)c3c2=N)c1`, for which the growth rescue is 1070% (active).

On to `COc1cccc(CN(C)CC2CCCN(CCc3ccc(Cl)cc3)C2)c1OC` (centres undefined), for which the growth rescue is 535% (active).

In the case of `Cc1cccc(N(CC(=O)Nc2ccc(-c3nc4ccc(C)cc4s3)cc2)S(C)(=O)=O)c1`, the growth rescue is -4.14% (inactive).

Turning to `Cc1ccc(N(C(=O)Cc2cccs2)C(C(=O)NCC2CCCO2)c2ccncc2)cc1` (centres undefined), the growth rescue was 5.34% (inactive).

Turning to `COc1ccc(C)cc1N(C(=O)Cn1nnc(-c2ccc(C)o2)n1)C(C(=O)NC1CCCC1)c1ccncc1` (centres undefined), the growth rescue is -11.2% (inactive).

As for `Cc1ccc(-c2nc(COC(=O)c3c(C)noc3C)cs2)cc1`, the growth rescue is 0.699% (inactive).
